# Assay results from the supplement of paper PMC9177965.
# Several values for one entry are separate records, joined by “and”; a condition that tells them apart may be missing. Identical values can stand only once.
# System: HT29 RNF43 G659fs (RNF43 659mut, CRISPR-edited)
# Assay: cell viability activity relative to DMSO (negative = inhibition); higher = more viable cells (less growth inhibition)
# Conditions: 5 µM; 96 h
# Protocol: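 Broad Repurposing Library primary screen at a single dose of 5 uM. HT29 sg-Ctrl and HT29 RNF43 G659fs CRISPR-edited isogenic cells were seeded at 2500 cells/well in 384-well plates in duplicate and treated for 96 h. Viability was read by CellTiter-Glo and reported as % activity relative to DMSO, with MG132 as the positive control (negative = growth inhibition).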
row,Structure (SMILES),cell viability activity
1,C=C(C)[C@H]1Cc2c(ccc3c2O[C@@H]2COc4cc(OC)c(OC)cc4[C@@H]2C3=O)O1,-61.5%
2,COc1cc([C@@H]2c3cc4c(cc3[C@H](O)[C@H]3COC(=O)[C@H]23)OCO4)cc(OC)c1OC,-59.9%
3,COc1cc2c(c(OC)c1OC)-c1ccc(OC)c(=O)cc1[C@@H](NC(C)=O)CC2,-55.9% and -56.4%
4,N#Cc1cn([C@@H]2O[C@H](CO)[C@@H](O)[C@H]2O)c2ncnc(N)c12,-94.2%
5,CC(=O)O[C@@]12CO[C@@H]1C[C@H](O)[C@@]1(C)C(=O)[C@H](O)C3=C(C)[C@@H](O)C[C@@](O)([C@@H](OC(=O)c4ccccc4)[C@H]21)C3(C)C,-37.1%
6,COc1ccc(CCN2CCC(Nc3nc4ccccc4n3Cc3ccc(F)cc3)CC2)cc1,-23.2%
7,COc1ccc(C[C@H]2NC[C@H](O)[C@H]2OC(C)=O)cc1,-91.2%
8,COc1cccc2c1C(=O)c1c(O)c3c(c(O)c1C2=O)C[C@@](O)(C(=O)CO)C[C@@H]3O[C@H]1C[C@H](N2CCO[C@H](OC)C2)[C@H](O)[C@H](C)O1,-96.6%
9,NC(=O)c1cn([C@@H]2O[C@H](CO)[C@@H](O)[C@H]2O)c2ncnc(N)c12,-95.1%
10,O=[N+]([O-])C=Cc1ccc2c(c1)OCO2,-25.8%
11,CC(C)(C)c1cc(C=C(C#N)C#N)cc(C(C)(C)C)c1O,-79.1%
12,CC[C@@H](C(=O)[C@@H](C)[C@@H](O)[C@H](C)[C@@H]1O[C@@H]([C@@H](CC)C(=O)O)CC[C@@H]1C)[C@H]1O[C@]2(C=C[C@@H](O)[C@]3(CC[C@@](C)([C@H]4CC[C@](O)(CC)[C@H](C)O4)O3)O2)[C@H](C)C[C@@H]1C,-79.3%
13,C[C@H]1CCC/C=C/[C@@H]2C[C@H](O)C[C@H]2[C@H](O)/C=C/C(=O)O1,-99.3% and -97.5%
14,CCCCCCCCCCCCCCCC[n+]1ccccc1,-92.7%
15,CCN(CC)CCO[C@H]1CC[C@@]2(C)C(=CC[C@@H]3[C@@H]2CC[C@]2(C)C(=O)CC[C@@H]32)C1,-67.5%
16,C=C1[C@@H](C)[C@H]2[C@H](Cc3ccccc3)NC(=O)[C@]23OC(=O)/C=C/[C@H](O)CCC[C@@H](C)C/C=C/[C@H]3[C@@H]1O,-28.2%
17,CC[C@@H]1/C=C/C=C/C[C@H](C)[C@H](O)[C@](C)(O)C(=O)[C@H](C)[C@@H](O)[C@H](C)C(=O)[C@H](C)[C@@H](O)[C@H](C)/C=C/C(=O)O[C@H]2[C@@H](C)[C@@H](CC1)O[C@@]1(CC[C@@H](C)[C@@H](C[C@H](C)O)O1)[C@@H]2C,-38.4%
18,N#CC(C#N)=NNc1cccc(Cl)c1,-83.3%
19,O=C1C=C2C=C[C@@H]3C[C@@]2(O1)[C@H]1CCCCN31,-29.8%
20,C/C(=C\c1csc(C)n1)[C@@H]1C[C@@H]2O[C@]2(C)CCC[C@H](C)[C@H](O)[C@@H](C)C(=O)C(C)(C)[C@@H](O)CC(=O)O1,-51.7%

row,Structure (SMILES),cell viability activity
1,CN(C)C(=S)SSC(=S)N(C)C,-72.8%
2,Clc1cccc(SC2CCNCC2)n1,-56.2%
3,C[C@@H]1O[C@@H](O[C@@H]2C=C3CC[C@@H]4[C@H](CC[C@]5(C)[C@@H](c6ccc(=O)oc6)CC[C@]45O)[C@@]3(C)CC2)[C@H](O)[C@H](O)[C@H]1O,-81.8%
4,CC[C@H]1CN2CCc3cc(OC)c(OC)cc3[C@@H]2C[C@@H]1C[C@H]1NCCc2cc(OC)c(OC)cc21,-93.8% and -97.5%
5,COC(=O)NC(=S)Nc1ccccc1NC(=S)NC(=O)OC,-31.4%
6,C/C1=C/C[C@@H](/C(C)=C/c2csc(C)n2)OC(=O)C[C@H](O)C(C)(C)C(=O)[C@H](C)[C@@H](O)[C@@H](C)CCC1,-63.7%
7,C[C@@H]1O[C@@H](O[C@H]2C[C@@H](O)[C@]3(CO)[C@H]4[C@H](O)C[C@]5(C)[C@@H](C6=CC(=O)OC6)CC[C@]5(O)[C@@H]4CC[C@]3(O)C2)[C@H](O)[C@H](O)[C@H]1O,-90.4% and -90%
8,Cc1sc2c(c1C)C(c1ccc(Cl)cc1)=N[C@@H](CC(=O)Nc1ccc(O)cc1)c1nnc(C)n1-2,-56.2%
9,C[C@]12CC[C@H]3[C@@H](CC[C@]4(O)C[C@@H](O)CC[C@]34C=O)[C@@]1(O)CC[C@@H]2C1=CC(=O)OC1,-81.8%
10,CC1CC(C)C(=O)C(C(O)CC2CC(=O)NC(=O)C2)C1 (stereo not given),-82.5%
11,COc1cc2cc(c1Cl)N(C)C(=O)C[C@H](OC(=O)C(C)C)[C@]1(C)O[C@@H]1[C@H](C)[C@@H]1C[C@@](O)(NC(=O)O1)[C@H](OC)/C=C/C=C(\C)C2,-66.8%
12,CCNC(=O)C[C@@H]1N=C(c2ccc(Cl)cc2)c2cc(OC)ccc2-n2c(C)nnc21,-56.9%
13,O=Cc1cn(Cc2ccc(Cl)cc2)c2ccccc12,-38.7%
14,CC[C@@]1(O)C(=O)OCc2c1cc1n(c2=O)Cc2cc3ccccc3nc2-1,-94%
15,C[C@]12CC[C@H](O)C[C@H]1CC[C@@H]1[C@@H]2C[C@@H](O)[C@]2(C)[C@@H](C3=CC(=O)OC3)CC[C@]12O,-78.8%
16,CN1CCN(c2cccc3[nH]c(=O)oc23)CC1,-64.6%
17,CC(C)[C@]12O[C@H]1[C@@H]1O[C@]13[C@]1(O[C@H]1C[C@H]1C4=C(CC[C@@]13C)C(=O)OC4)[C@@H]2O,-90.2% and -88.7%
18,CC(=O)O[C@H]1C[C@H](O[C@H]2[C@@H](O)C[C@H](O[C@H]3[C@@H](O)C[C@H](O[C@H]4CC[C@@]5(C)[C@H](CC[C@@H]6[C@@H]5C[C@@H](O)[C@]5(C)[C@@H](C7=CC(=O)OC7)CC[C@]65O)C4)O[C@@H]3C)O[C@@H]2C)O[C@H](C)[C@H]1O[C@@H]1O[C@H](CO)[C@@H](O)[C@H](O)[C@H]1O,-89.7%
19,C[C@]12CC[C@H](O)C[C@H]1CC[C@@H]1[C@@H]2CC[C@]2(C)[C@@H](C3=CC(=O)OC3)CC[C@]12O,-87.2%
20,Cc1sc2c(c1C)C(c1ccc(Cl)cc1)=N[C@@H](CC(=O)OC(C)(C)C)c1nnc(C)n1-2,-60.2%
